# Compounds with a hit are over-represented: about 4.2% of the library has one in this group of screens.
# V-ATPase pH = alters yeast V-ATPase proton transport; AID 504577; response, % at 10 µM; S. cerevisiae, pHLuorin cytosolic pH fluorescence; 0.37% of 350,000 active; in the data active means response mostly above about 7.3%, no sharp cut-off; inactive means mostly below about 5.4%; further: actives read high
# NALP1 yeast inh = inhibitors of NALP1 inflammasome in yeast; S. cerevisiae NALP1/ASC/caspase-1 growth, X-gal OD620, 72 h; inhibition, % at 10 µM; 0.61% of 280,000 active; AID 2071; in the data active means inhibition mostly above about 24%, no sharp cut-off; inactive means mostly below about 32%
# tim23-1 inh = growth inhibitors of tim23-1 mutant yeast; S. cerevisiae tim23-1 growth, BacTiter-Glo luminescence, 24 h; inhibition, % at 20 µM; 1.3% of 330,000 active; AID 463212;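 active means growth inhibition of the mutant yeast at or above 50%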;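 further: temperature-sensitive mutant grown at 25 °C; plate controls were DMSO-treated mutant yeast for no effect and medium wells lacking yeast for full effect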
# tim10-1 inh = inhibits growth of tim10-1 mutant yeast. inhibition, % at 20 µM. AID 463190. 2.2% of 330,000 active. S. cerevisiae tim10-1 ts strain growth, BacTiter-Glo, 24 h;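 active means inhibition of at least 40%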;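 further: mutant grown at 25 °C; 0% = DMSO wells with yeast and 100% = wells holding no yeast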
# TIM10 inh = TIM10 yeast growth inhibition | S. cerevisiae TIM10 strain growth, BacTiter-Glo luminescence, 24 h | 1.4% of 330,000 active | inhibition, % at 10 µM | AID 463195;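 active means inhibition of 40% or more at the single tested concentration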;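 further: wild-type TIM10 isogenic control strain grown at permissive 25 °C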
# NALP3 yeast inh = NALP3 inhibition in yeast; 0.39% of 330,000 active; AID 2825; inhibition, % at 10 µM; Yeast reconstituted NLRP3/ASC/caspase-1, beta-gal luminescence, 24 h;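 active means inhibition of 50% or more; inactive means inhibition below 50%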;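 further: plate controls were induced DMSO wells for no effect and uninduced yeast grown without galactose for full effect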
# tim10-1 conf = confirmation of tim10-1 mutant yeast growth inhibitors | S. cerevisiae tim10-1 ts strain growth, BacTiter-Glo, 24 h | shares compounds with tim10-1 inh | 56% of 7,400 active | inhibition, % at 20 µM;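 active means inhibition of yeast growth at or above a set limit in either of two repeat tests at 20 µM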;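 further: tim10-1 mutant grown at permissive 25 °C to find synthetic lethal compounds; 0% = DMSO yeast wells and 100% = medium wells without yeast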
# Numbers without * were called inactive; · = no result shown.
SMILES,V-ATPase pH,NALP1 yeast inh,tim23-1 inh,tim10-1 inh,TIM10 inh,NALP3 yeast inh,tim10-1 conf
Cc1c(C(=O)N2CCOCC2)sc2nc(-c3ccccc3)cn12,-5,-2,8,6,-11,6,·
CCCCc1ccc(C2C(C#N)=C(N)SC(N)=C2C#N)s1,·,16,33,50*,12,14,34*
COc1ccc(-c2sc3cc4c(cc3c2-c2ccc(OCCN3CCCCC3)cc2)OCO4)cc1,2,·,33,7,6,·,·
C=CCOn1c(=O)c(-c2ccccc2)[n+]([O-])c2ccccc21,-1,-2,7,20,6,24,·
COc1ccc(CNS(=O)(=O)c2ccc(S(=O)(=O)NC3CC3)cc2)cc1,1,12,2,2,9,11,·
CN1CCN(/C=N/c2c(C#N)cnn2C)CC1,1,-2,16,24,-3,-3,·
Cn1c(=O)c2c(SCc3cccnc3)nc(CC(C)(C)C)nc2n(C)c1=O,1,-21,48,23,-11,7,·
COc1ccccc1N1CCN(S(=O)(=O)c2ccc3c(c2)NC(=O)C(C)S3)CC1 (stereo unspecified),-1,8,46,43*,13,9,6
Cc1sc2nc(-c3ccco3)oc(=O)c2c1C,1,25,36,42*,21,14,29
CCOc1cc(/C=C/C(=O)O)ccc1OCCOc1ccc(F)cc1,-2,6,19,8,-3,23,·
COc1ccccc1S(=O)(=O)CC(O)COc1ccc(F)cc1Cl (stereo unspecified),1,5,16,1,6,16,·
O=C(CSCC(=O)N1CCN(c2ccccc2)CC1)Nc1nc(-c2ccc(Cl)s2)cs1,-2,35,9,7,7,26,·
Cc1cc2c(n1-c1ccc(Br)cc1)CC(C)(C)CC2=O,-1,-13,40,49*,26,1,33*
CCn1cc(C2C3=C(CC(C)(C)CC3=O)N(c3ccc(C)cc3)C3=C2C(=O)CC(C)(C)C3)c(C)n1,-1,·,·,·,·,·,·
CN(C)CCCN(C(=O)c1ccc(C(=O)c2ccccc2)cc1)c1nc2ccc(F)cc2s1,-3,30,16,49*,35,17,4
O=C(NC(=S)Nc1ccc(Cl)cn1)C12CC3CC(CC(C3)C1)C2,1,-1,24,40*,31,-10,14
CCOC(=O)Cc1csc(N/N=C/c2ccccc2)n1,3,22,36,41*,25,3,20
COc1ccc(S(=O)(=O)Cc2ccc(C(=O)N3CCN(c4cc(C)ccc4C)CC3)o2)cc1,-2,4,29,45*,12,8,-5
CN1CCN(c2ccccc2NC(=O)c2cc(Br)ccc2Cl)CC1,-1,9,15,36,-3,11,·
S=C(Nc1ccc2nsnc2c1)N1CCCC1,-3,11,15,41*,26,8,14
CC(C)Oc1ccc(C(=O)NC2(C(F)(F)F)NC(=O)N(CCCc3ccccc3)C2=O)cc1 (stereo unspecified),2,29,43,43*,4,5,30
CC1CCN(CC(=O)N(C)c2c(N)n(Cc3ccccc3)c(=O)[nH]c2=O)CC1,12,·,-2,6,-2,-7,·
O=C1CNC(=S)N1CCc1ccc(Cl)cc1,0,7,17,4,21,6,·
O=C(COc1ccccc1)Nc1ccc(S(=O)(=O)N2CCCC2)cc1,0,-4,27,41*,28,18,31
CN(CC(=O)O/N=C(\N)c1ccccn1)S(=O)(=O)c1cc(Cl)ccc1Cl,-1,-14,34,43*,22,19,41*
SMILES,V-ATPase pH,NALP1 yeast inh,tim23-1 inh,tim10-1 inh,TIM10 inh,NALP3 yeast inh,tim10-1 conf
CCn1c(=N)c(S(=O)(=O)c2ccc(C)cc2)cc2c(=O)n3ccccc3nc21,·,-29,4,-6,-20,17,·
Cc1ccc(C(C(=O)NC2CCCCC2)N2CCCC2)cc1 (stereo unspecified),-1,24,-3,15,7,11,·
CCCCn1c(SCC(=O)c2ccc(O)cc2O)nc2cc(S(N)(=O)=O)ccc21,-2,-14,17,11,-4,6,·
COc1ccccc1-n1c(SCC(=O)N2CCOCC2)nc2cccnc21,3,6,3,0,-3,11,·
Cc1ccc(S(=O)(=O)c2nc(S(=O)(=O)c3ccccc3)sc2N2CCN(CCO)CC2)cc1,4,1,6,12,9,5,·
CN(C)c1nc(OCCNC(=O)Nc2ccccc2)nc(N2CCCCC2)n1,4,7,21,40*,16,1,18
COc1ccc(/C(N)=N/OC(=O)Cc2ccccc2OC)cc1,5,11,20,49*,23,16,32*
CC(c1ccco1)N(C(=O)c1ccccc1NS(=O)(=O)c1cccc([N+](=O)[O-])c1)c1ccccn1 (stereo unspecified),·,22,32,42*,40,2,34*
CCCOc1ccccc1/C=C1\SC(N2CCCCC2)=NC1=O,-1,18,43,42*,17,35,33*
N/C(=N\OC(=O)CC1CCCCC1)c1ccc([N+](=O)[O-])cc1,-5,10,45,70*,29,-7,51*
Cc1nc2ccccn2c1C(=O)N/N=C/c1ccccc1,-2,12,11,12,-10,-1,·
Cc1ccc(CCc2nnc(SCC(=O)Nc3cccc(Cl)c3)n2-c2ccccc2)o1,5,31,19,21,23,20,·
Cc1ccc(C)c(N2CCN(C(=O)c3ccc(CS(=O)Cc4cccc(Cl)c4)o3)CC2)c1 (stereo unspecified),3,-6,13,42*,0,15,-11
O=c1[nH]c(NCCCO)nc2c1C1(CCCC1)Cc1ccccc1-2,4,9,14,10,9,5,·
O=C(CC(Nc1ccc(F)cc1)c1ccccc1)c1ccccc1 (stereo unspecified),-2,19,34,25,33,6,·
COc1ccccc1/C=C1\SC(=S)N(NS(=O)(=O)c2ccc(C)cc2)C1=O,-2,-3,40,44*,17,-28,18
Clc1ccc(Cn2ncc3c(NCc4ccco4)ncnc32)c(Cl)c1,·,18,45,42*,12,28,25
COC(=O)CSc1nc2c(c(-c3ccco3)c1C#N)CCCC2,1,9,31,47*,25,-1,40*
CC(NC(=O)CCN1C(=O)c2ccccc2C1=O)c1ccccc1 (stereo unspecified),3,8,-2,-2,4,12,·
Cc1cc(-c2nnc(CCC(=O)NCc3ccc(F)c(F)c3)o2)no1,-3,-7,0,17,14,4,·

# Bioassay records deposited in PubChem BioAssay by several laboratories.
